Reference: PubChem BioAssay (NCI)
The panel holds about 79,000 compounds, 15% with a hit somewhere; the sample as a whole holds those more often. Unmarked numbers belong to inactive results. Calls of active or inactive are those of the source. Rule as the data show it: active = growth inhibition above about 70%; inactive = the rest.

Assays:
[1] = NCI Yeast Anticancer Drug Screen. Data for the rad52 strain (AID 147);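 also: 0% = growth of vehicle-treated control cultures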; conditions: S. cerevisiae rad52 mutant growth inhibition, stronger effect = higher value
Summary of the method: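 Growth of repair-deficient yeast cells was compared between compound-treated and vehicle-treated cultures to give percent inhibition.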

[2] = NCI Yeast Anticancer Drug Screen. Data for the wt1 strain (AID 149);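 also: 0% = growth of vehicle-treated wt1 cultures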; conditions: S. cerevisiae wt1 strain (SPY 50644) growth inhibition, stronger effect = higher value
Summary of the method: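 Compounds are added to wt1 yeast cultures. Growth is then measured. Inhibition is expressed relative to vehicle-treated controls.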

[3] = NCI Yeast Anticancer Drug Screen. Data for the rad50EPP+ strain (AID 151);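 also: 0% = growth of vehicle-treated control cultures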; conditions: S. cerevisiae rad50 mutant strain, stronger effect = higher value
Summary of the method: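 Measured: growth inhibition of rad50EPP+ yeast. Reference: vehicle-treated controls. Screen uses strains with defined genetic alterations in DNA damage repair or cell cycle control.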

[4] = NCI Yeast Anticancer Drug Screen. Data for the mgt1 strain (AID 153); conditions: S. cerevisiae mgt1 mutant growth inhibition, stronger effect = higher value
Summary of the method: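 Compounds were applied to mgt1 mutant yeast, and growth was then compared against vehicle-treated control cultures to give percent inhibition.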

[5] = NCI Yeast Anticancer Drug Screen. Data for the rad50 strain (AID 155);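 also: 0% = growth of vehicle-only cultures of the same strain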; conditions: S. cerevisiae rad50 strain growth inhibition, stronger effect = higher value
Summary of the method: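 Inhibition values express reduced yeast growth in compound-treated cultures relative to vehicle-treated controls.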

[6] = NCI Yeast Anticancer Drug Screen. Data for the mec2-1 strain (AID 157); conditions: S. cerevisiae mec2-1 strain, stronger effect = higher value
Summary of the method: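 Compounds were applied to mec2-1 yeast cells. Their growth was then compared with that of vehicle-treated cultures to give growth inhibition.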

[7] = NCI Yeast Anticancer Drug Screen. Data for the rad14 strain (AID 159);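 also: 0% = growth of vehicle-treated control cultures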; conditions: S. cerevisiae rad14 strain growth inhibition, stronger effect = higher value
Summary of the method: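 A mutant yeast strain defective in DNA damage repair is treated with compound; inhibition of its growth is scored against untreated, vehicle-exposed cultures.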

[8] = NCI Yeast Anticancer Drug Screen. Data for the sgs1 mgt1 strain (AID 161);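 also: 0% = growth of cultures given vehicle only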; conditions: S. cerevisiae sgs1 mgt1 strain, stronger effect = higher value
Summary of the method: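 Yeast cells carrying a defined DNA-repair defect were exposed to test compounds. Growth inhibition was measured relative to vehicle-treated controls.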

[9] = NCI Yeast Anticancer Drug Screen. Data for the CLN2oe strain (AID 163);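 also: 0% = growth of vehicle-only control cultures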; conditions: S. cerevisiae CLN2oe strain, stronger effect = higher value
Summary of the method: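 Cells of an engineered yeast line with disturbed cell-cycle regulation are treated with compound. Inhibition of growth is then calculated relative to the vehicle-treated reference.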

[10] = NCI Yeast Anticancer Drug Screen. Data for the cln2 rad14 strain (AID 165);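 also: 0% = growth equal to vehicle treated cultures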; conditions: S. cerevisiae cln2 rad14 strain, stronger effect = higher value
Summary of the method: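 Strain: cln2 rad14 yeast, altered in cell cycle control and DNA damage repair. Read-out: growth inhibition vs vehicle.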

[11] = NCI Yeast Anticancer Drug Screen. Data for the bub3 strain (AID 167); conditions: S. cerevisiae bub3 mutant strain, stronger effect = higher value
Summary of the method: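 Steps: expose the mutant yeast strain to compound; grow alongside vehicle-treated cultures; measure growth; express inhibition against the vehicle cultures.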

[12] = NCI Yeast Anticancer Drug Screen. Data for the wt2 strain (AID 169);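 also: 0% = growth of vehicle-treated yeast cultures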; conditions: S. cerevisiae wt2 strain growth inhibition, stronger effect = higher value
Summary of the method: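 Growth of compound-treated yeast is measured and expressed as inhibition relative to vehicle-only controls.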

[13] = NCI Yeast Anticancer Drug Screen. Data for the sgs1 strain (AID 173);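 also: 0% = growth of vehicle-only control cultures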; conditions: S. cerevisiae sgs1 mutant, stronger effect = higher value
Summary of the method: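 Strain with an altered DNA repair or cell cycle pathway exposed to compound. Growth then measured. Value = inhibition versus vehicle control.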

[14] = NCI Yeast Anticancer Drug Screen. Data for the mlh1 rad18 strain (AID 175); conditions: S. cerevisiae mlh1 rad18 strain growth inhibition, stronger effect = higher value
Summary of the method: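 A repair-deficient yeast strain is exposed to test compound, and growth is scored relative to vehicle-treated controls.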

[15] = NCI Yeast Anticancer Drug Screen. Data for the rad18 strain (AID 177); conditions: S. cerevisiae rad18 mutant growth inhibition, stronger effect = higher value
Summary of the method: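 DNA-repair-defective yeast; compound treatment; growth inhibition scored against vehicle.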

[16] = at 5.0 µM (retest, dose inferred, filed as 0.5)
[17] = at 50.0 µM (retest, dose inferred, filed as 5.0)

## Clc1ccc(SC(/C=C/NNC2=NC(c3ccccc3)C(c3ccccc3)=NN2)c2ccccc2)cc1 (stereo not drawn)
[1]; at 1.2 µM
  growth inhibition: 0%
[1]; at 3.7 µM
  growth inhibition: 6%
[1]; at 11.0 µM
  growth inhibition: 11%
[1]; at 33.0 µM
  growth inhibition: 19%
[1]; at 100.0 µM
  growth inhibition: 83% (active)
[2]; at 1.2 µM
  growth inhibition: 0%
[2]; at 3.7 µM
  growth inhibition: -1%
[2]; at 11.0 µM
  growth inhibition: -2%
[2]; at 33.0 µM
  growth inhibition: -1%
[2]; at 100.0 µM
  growth inhibition: 51%
[3]; at 1.2 µM
  growth inhibition: 2%
[3]; at 3.7 µM
  growth inhibition: 12%
[3]; at 11.0 µM
  growth inhibition: 7%
[3]; at 33.0 µM
  growth inhibition: 6%
[3]; at 100.0 µM
  growth inhibition: 0%
[4]; at 1.2 µM
  growth inhibition: -5%
[4]; at 3.7 µM
  growth inhibition: 8%
[4]; at 11.0 µM
  growth inhibition: -11%
[4]; at 33.0 µM
  growth inhibition: 8%
[4]; at 100.0 µM
  growth inhibition: 85% (active)
[5]; at 1.2 µM
  growth inhibition: 4%
[5]; at 3.7 µM
  growth inhibition: 14%
[5]; [16]
  growth inhibition: 48%
[5]; at 11.0 µM
  growth inhibition: 14%
[5]; at 33.0 µM
  growth inhibition: 47%
[5]; [17]
  growth inhibition: 48%
[5]; at 50.0 µM
  growth inhibition: 71.3% (active)
[5]; at 100.0 µM
  growth inhibition: 82% (active)
[6]; at 1.2 µM
  growth inhibition: -1%
[6]; at 3.7 µM
  growth inhibition: 2%
[6]; [16]
  growth inhibition: 0%
[6]; at 11.0 µM
  growth inhibition: 2%
[6]; at 33.0 µM
  growth inhibition: 8%
[6]; [17]
  growth inhibition: 0%
[6]; at 50.0 µM
  growth inhibition: 18.6%
[6]; at 100.0 µM
  growth inhibition: 85% (active)
[7]; at 1.2 µM
  growth inhibition: 1%
[7]; at 3.7 µM
  growth inhibition: 6%
[7]; at 11.0 µM
  growth inhibition: 2%
[7]; at 33.0 µM
  growth inhibition: 50%
[7]; at 100.0 µM
  growth inhibition: 91% (active)
[8]; [16]
  growth inhibition: 31%
[8]; [17]
  growth inhibition: 31%
[8]; at 50.0 µM
  growth inhibition: 49.8%
[9]; at 1.2 µM
  growth inhibition: -9%
[9]; at 3.7 µM
  growth inhibition: 0%
[9]; at 11.0 µM
  growth inhibition: -4%
[9]; at 33.0 µM
  growth inhibition: 1%
[9]; at 100.0 µM
  growth inhibition: 80% (active)
[10]; [16]
  growth inhibition: 7%
[10]; [17]
  growth inhibition: 7%
[10]; at 50.0 µM
  growth inhibition: 70% (active)
[11]; at 1.2 µM
  growth inhibition: -1%
[11]; at 3.7 µM
  growth inhibition: -1%
[11]; [16]
  growth inhibition: 5%
[11]; at 11.0 µM
  growth inhibition: 0%
[11]; at 33.0 µM
  growth inhibition: 37%
[11]; [17]
  growth inhibition: 5%
[11]; at 50.0 µM
  growth inhibition: 60.9%
[11]; at 100.0 µM
  growth inhibition: 84% (active)
[12]; at 1.2 µM
  growth inhibition: 0%
[12]; at 3.7 µM
  growth inhibition: 2%
[12]; at 11.0 µM
  growth inhibition: 2%
[12]; at 33.0 µM
  growth inhibition: 29%
[12]; at 100.0 µM
  growth inhibition: 86% (active)
[13]; at 1.2 µM
  growth inhibition: 1%
[13]; at 3.7 µM
  growth inhibition: 3%
[13]; at 11.0 µM
  growth inhibition: 4%
[13]; at 33.0 µM
  growth inhibition: 33%
[13]; at 100.0 µM
  growth inhibition: 87% (active)
[14]; [16]
  growth inhibition: 0%
[14]; [17]
  growth inhibition: 0%
[14]; at 50.0 µM
  growth inhibition: 58.4%
[15]; at 1.2 µM
  growth inhibition: 2%
[15]; at 3.7 µM
  growth inhibition: 9%
[15]; at 11.0 µM
  growth inhibition: 23%
[15]; at 33.0 µM
  growth inhibition: 41%
[15]; at 100.0 µM
  growth inhibition: 80% (active)
